# PvdQ inh = P. aeruginosa PvdQ acylase inhibitors, primary screen, biochemical, fluorescence, plate reader and imaging, single point; 340,000 compounds, 0.063% hits; inhibition, % at 10 µM; purified PvdQ acylase; in the data active = inhibition above about 30%, passing the limit was not always enough; inconclusive = no clear call, values can overlap the other calls;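 note: 0% = vehicle neutral wells and 100% = reference inhibitor wells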
# SUMO Mot1 rescue = yeast Mot1-301 growth rescue at high temperature, primary screen, SUMOylation pathway inhibitor project, S. cerevisiae, ATP luminescence, 38.5C; S. cerevisiae Mot1-301 growth rescue; percent above DMSO median, 100 means doubled; growth rescue, % at 18.8 µM; 320,000 compounds, 1% hits;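 active = every valid replicate shows activation above 250% relative to neutral control wells; inactive = the rest, any valid replicate at or below 250%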;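 note: OY570 slx delta 5 strain wells were the positive control but not used for scaling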
# GASC-1 inh = inhibitors of GASC-1 histone demethylase, primary screen, biochemical, fluorescence, DELFIA europium | Lysine-specific demethylase 4C (Homo sapiens), Q9H3R0 | GST-JMJD2C(1-420) H3K9me3 demethylation | inhibition, % at 2.35 µM | 330,000 compounds, 0.069% hits;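 active = more than half of a compound's replicate wells show inhibition beyond 50%, single wells judged on their own value; inconclusive = some, but no more than half, of replicates pass 50% inhibition; inactive = no replicate passes 50% inhibition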;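 note: signal counts dimethyl H3K9 product captured on neutravidin plate; 0% = median of DMSO wells and 100% = 0.3 times that DMSO median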
# Target sequence (Q9H3R0 1-420 limits assumed): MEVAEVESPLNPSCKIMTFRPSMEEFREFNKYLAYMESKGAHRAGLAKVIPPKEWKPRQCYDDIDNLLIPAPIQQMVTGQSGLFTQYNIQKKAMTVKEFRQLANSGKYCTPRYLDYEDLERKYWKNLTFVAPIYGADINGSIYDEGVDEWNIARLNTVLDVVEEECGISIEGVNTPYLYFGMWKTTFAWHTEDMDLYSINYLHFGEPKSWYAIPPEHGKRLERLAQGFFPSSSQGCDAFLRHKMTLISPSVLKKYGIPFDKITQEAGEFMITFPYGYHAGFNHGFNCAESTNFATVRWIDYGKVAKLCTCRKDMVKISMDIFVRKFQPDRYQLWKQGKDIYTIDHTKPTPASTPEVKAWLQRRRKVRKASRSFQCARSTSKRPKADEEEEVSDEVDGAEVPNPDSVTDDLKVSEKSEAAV
# HDAC3 inhib = HDAC3 deacetylase inhibitors, primary screen, biochemical, fluorescence, cell-free homogeneous; recombinant HDAC3, fluorogenic peptide/trypsin coupled; inhibition, % at 8.3 µM; 320,000 compounds, 0.15% hits; AID 2718, 2010; in the data active = inhibition above about 26%, passing the limit was not always enough; inconclusive = no clear call, values can overlap the other calls
# p-CIP stab down = p/CIP-EGFP fusion destabilizers, primary screen, fluorescence, F442A cells; 16 h; decrease of EGFP signal, % at 10 µM; Q05BA5; AID 1984, 2009; 290,000 compounds, 0.01% hits;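 active = EGFP signal decrease of at least 30% at 10 µM or well 3 SD below plate mean, unless failing retest; inactive = the rest, including hits failing retest or dose response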
# PHOSPHO1 inh = PubChem AID 1565; Phosphoethanolamine/phosphocholine phosphatase (Homo sapiens), Q8TCT1; recombinant PHOSPHO1, absorbance phosphatase assay; inhibition, % at 13.3 µM; 290,000 compounds, 1.1% hits; in the data active = inhibition above about 60%
# Target sequence (Q8TCT1 whole entry, looked up): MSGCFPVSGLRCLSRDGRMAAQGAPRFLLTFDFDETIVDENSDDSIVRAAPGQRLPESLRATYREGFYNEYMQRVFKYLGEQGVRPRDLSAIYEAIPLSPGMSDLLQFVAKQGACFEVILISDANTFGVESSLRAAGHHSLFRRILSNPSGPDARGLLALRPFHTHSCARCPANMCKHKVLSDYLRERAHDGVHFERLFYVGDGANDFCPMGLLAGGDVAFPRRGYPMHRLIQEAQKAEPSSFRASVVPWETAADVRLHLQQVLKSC
# Numbers without * were called inactive; i = inactive; ? = inconclusive; nt = not tested or not shown; ! = a repeat was not active. Rows were chosen to be rich in hits. Some 2.2% of all compounds tested hit in one or more screens of this group.
SMILES,PvdQ inh,SUMO Mot1 rescue,GASC-1 inh,HDAC3 inhib,p-CIP stab down,PHOSPHO1 inh
COc1cccc(CNC(=O)c2cc(=O)[nH]c3ccc(S(=O)(=O)N4CCOCC4)cc23)c1,-5.9,5.6,1.6,4.0,nt,nt
COc1ccc(CNC(=O)COc2cc3c(c4oc(=O)cc(C)c24)CCC(C)(C)O3)cc1OC,-17.3,334.3*,0.5,-24.5,-13.0,33.8
CC(C(O)c1ccc(O)cc1)N1CCC(Cc2ccccc2)CC1 (centres undefined),1.5,332.5*!,9.1,2.0,-12.2,11.8
C/C(=N/NC(=O)c1ccccc1)C1=C(O)CC(C)(C)CC1=O,4.0,4.8,-20.4,70.8*,-0.7,1.2
O=C(CSc1nc2ccccc2[nH]1)NC1CCCC1,-18.5,86.5,4.5,1.2,-4.0,27.1
Cc1ccc(-n2c(-c3cc(-c4ccco4)[nH]n3)n[nH]c2=S)c(Br)c1,-3.8,27.4,-11.0,-0.4,-7.4,18.8
COc1ccc(-n2cnnc2SCC(=O)c2cc(C)n(Cc3cccs3)c2C)cc1,-4.5,-8.7,-8.1,11.3,-30.3,49.2
CCN(Cc1ccncc1)C(=O)c1cc(COc2c(C)cccc2C)on1,-9.4,3.1,3.8,7.6,-3.6,-5.1
COc1ccc(CC(=O)OCC(=O)NC2CCCCCC2)cc1OC,0.1,nt,nt,nt,nt,nt
CC(C)CC(=O)Nc1nc(=S)ss1,0.1,-16.1,13.9,-2.6,-5.6,10.1
CC(=O)N1CC(=O)N=C1SCC(=O)Nc1nc(C)c(-c2ccccc2)s1,6.3,16.6,-2.5,25.8*,-0.2,2.2
COC(=O)c1ccc(NC(=S)N2CCCC2)cc1,41.6*,-6.5,2.7,-9.1,-2.1,53.2
Cc1cc(/C=N/Nc2ccc([N+](=O)[O-])cn2)c(C)n1-c1ccccc1,-5.7,nt,4.8,0.3,-5.8,59.2
CCOc1ccc2nc3c(cc2c1)CN(CCOC)C(=NC)S3,-9.7,-22.2,61.2,-3.9,6.1,-18.3
COc1cc(NC(=O)c2ccc(Cl)cc2)c(Cl)cc1NC(=O)c1cccnc1,-8.0,-5.3,-3.4,0.1,-0.5,62.8*
O=C(c1cc(COc2cccc3cnccc23)on1)N1CCCC(CCCO)C1 (centres undefined),-22.6,9.8,-3.2,-15.0,-15.4,62.8*
Cc1cc(C)c(CNC(=O)c2cc(C3CC3)nc3c2cnn3C(C)C)c(=O)[nH]1,-4.1,15.8,nt,2.9,nt,nt
O=C(c1ccc(Cl)cc1)c1c[nH]c(C(=O)NNc2ccccc2)c1,0.9,336.7*,10.4,-12.0,3.5,-35.4
CCc1cc(C(=O)N2CCCC(C(=O)c3ccc(C(F)(F)F)cc3)C2)n(C)n1 (centres undefined),-11.0,nt,-0.2,nt,-6.2,21.8
C=C(C)CSc1nc2nc(C)c(Br)cc2[nH]1,-15.1,-22.8,3.6,-1.8,-19.7,82.7*
S=C(NCc1ccco1)Nc1ccc(Cl)c(Cl)c1,-5.2,-10.1,26.0,3.7,-4.9,72.0*
CSc1ccc(Cl)c(C(=O)NCCCn2ccnc2)c1,-11.7,179.3,7.1,-6.1,-2.2,37.1
O=C1CC(Sc2ncccn2)C(=O)N1c1ccccc1 (centres undefined),-20.5,4.2,-16.0,-4.5,-4.6,21.9
CCCCSc1nnc(-c2ccccc2N)c(=O)[nH]1,-12.8,-5.8,-3.4,nt,-8.9,90.3*
COc1ccc(N(Cc2ccccc2)S(=O)(=O)c2cccc(C(=O)Nc3ccccn3)c2)cc1,2.9,-6.3,nt,0.4,nt,nt
SMILES,PvdQ inh,SUMO Mot1 rescue,GASC-1 inh,HDAC3 inhib,p-CIP stab down,PHOSPHO1 inh
Cc1nnc(SCC(=O)c2cc(C)n(-c3ccc4c(c3)OCO4)c2C)s1,-0.8,38.5,2.5,7.6,-8.1,92.2*
CCn1c(SCC(=O)NC(C)C)nnc1-c1cccs1,5.5,6.1,7.0,-3.6,-16.9,18.6
CC(=O)NC(Cc1ccccc1F)C(=O)NC1CCN(C(=O)Nc2ccc(C)cc2)CC1 (centres undefined),-11.1,29.2,45.9,-5.0,-18.2,31.1
Cc1ccc(COC(=O)CCN=C2NS(=O)(=O)c3ccccc32)cc1,-7.3,-0.2,-0.2,-4.1,nt,nt
CCCCOC(=O)Cn1c(-c2ccccc2)nc2ccccc2c1=O,-14.0,552.5*,-3.1,0.8,4.9,-5.0
CCOC(=O)c1c(C2COc3ccccc3O2)csc1NC(=O)c1ccco1 (centres undefined),-6.0,-14.1,-8.2,2.2,7.8,86.0*
c1ccc(-c2cnnc(SCc3cn4cccnc4n3)n2)cc1,-11.5,3.2,-4.0,0.5,5.3,75.9*
Cc1nn(-c2nnc(C)c(=O)[nH]2)c(C)c1SCC(=O)Nc1ccc(F)cc1,-11.2,-1.8,-3.4,-2.9,-3.0,55.1
O=C(c1cccc(Oc2ccc([N+](=O)[O-])cc2)c1)N1CCOCC1,-2.2,-9.0,0.8,5.1,3.9,62.6*
CC(=O)N/C(=C\c1ccccc1)C(=O)OCC(=O)c1ccc(F)cc1,-2.9,-15.8,19.8,-2.3,nt,nt
Cc1ccccc1CC(=O)N1CCCC1,9.7,-23.1,28.2,2.5,-5.9,13.9
Cc1ccccc1OCc1nnc(SCC(=O)NCc2ccccc2)n1C,-11.4,-11.9,31.2,2.6,-1.7,48.3
N#Cc1c(Cl)cccc1Oc1ccc(S(=O)(=O)Nc2ccccc2)cc1,-8.2,20.8,12.1,-4.1,-3.4,37.7
CC1CC(C)CN(c2ccc(-n3cnnn3)cc2[N+](=O)[O-])C1 (centres undefined),-14.7,-11.5,-24.0,?,-9.4,60.1*
O=C(CN1CCCC1)Nc1cccc(Cl)c1Cl,-15.6,-1.8,6.9,1.6,-5.9,13.9
CC(=O)NC(=S)NNC(=O)COc1ccc([N+](=O)[O-])cc1,-1.5,94.8,-9.3,13.0,3.1,66.8*
COc1cccc(CN2CCNC(=O)C2CC(=O)N(C)C2CCOCC2)c1OC (centres undefined),-4.4,3.2,-10.5,1.6,-17.7,65.8*
CC(=O)NCCc1ccc(S(=O)(=O)Nc2ccc3c(c2)OCCO3)cc1,-14.4,3.9,-12.1,2.3,nt,nt
Nc1nc2ccc(C(=O)Nc3ccccc3)cc2s1,16.5,281.8*,-4.5,10.1,-4.2,9.6

# Compound activity: PubChem, several laboratories
